In PubChem BioAssay (Tox21):
Activity calls are given as the source filed them. Calls follow the shape of the dose curve; as a rule, active = well fitted curve in the direction sought with a large enough effect in the repeat runs; inconclusive = weak or mixed curves; inactive = flat fitted curve, though single readings scatter.

Assay: qHTS assay to test for compound auto fluorescence at 460 nm (blue) in HEK293 cell free culture (AID 720681)
Settings: cell-free medium, autofluorescence 405/460 nm (blue); series mostly up to 91.3 µM; fluorescence, % of fluorescent control: at the top concentration
Method in brief: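 Test compounds were pinned into cell-free culture medium (DMEM with 10% FBS) and fluorescence was read directly at Ex/Em 405/460 nm. Signals were expressed as fluorescence equivalents of triamterene, with DMSO vehicle as control.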
% is scaled to controls: 0 for no effect and ±100 for the full control effect.

SMILES	fluorescence, % of fluorescent control	Potency
C#CC(O)C(CC)CCCC (stereo not drawn)	0.875% (inactive)	
C=C(C)C(=O)NCCC[N+](C)(C)C	0.0281% (inactive)	
Cc1ccc(Nc2ccc(O)c3c2C(=O)c2ccccc2C3=O)cc1	-0.172% (inactive)	
CCCCCOC(=O)Nc1nc(=O)n([C@@H]2O[C@H](C)[C@@H](O)[C@H]2O)cc1F	0.0329% [at 46 µM] (inactive)	
COc1cc(C)cc(O)c1	-0.0154% (inactive)	
CCCCCCOC(=O)CC(CC(=O)OCCCCCC)(OC(=O)CCC)C(=O)OCCCCCC	0.0244% (inactive)	
N#CCc1ccccc1[N+](=O)[O-]	-0.117% (inactive)	
CN(C)N=Nc1ccccc1	-0.213% (inactive)	
C(=C(c1ccccc1)c1ccccc1)c1ccccc1	0.156% (inactive)	
C=C(C)C(=O)OCCCCCCCCCCCCCCCCCC	-0.0848% [at 18.6 µM] (inactive)	
CCCCNc1ccccc1	-0.201% (inactive)	
COC(=O)[C@H]1[C@H]2C[C@@H]3c4[nH]c5cc(OC)ccc5c4CCN3C[C@H]2C[C@@H](OC(=O)COc2ccc(OC)cc2)[C@@H]1OC	2.43% [at 46 µM] (inactive)	
Nc1cc(N)cc(C(=O)O)c1	1.84% (inactive)	
CC(O)CN(CCCN(C)C)CCCN(C)C (stereo not drawn)	0.125% (inactive)	
CCCC(=O)O[C@]1(C(=O)CCl)[C@@H](C)C[C@H]2[C@@H]3CCC4=CC(=O)C=C[C@]4(C)[C@@]3(F)C(=O)C[C@@]21C	0.0061% [at 46 µM] (inactive)	
CC(C)=CC(=O)O	0.116% (inactive)	

SMILES	fluorescence, % of fluorescent control	Potency
CC(C)(O)C(=O)c1ccc(OCCO)cc1	-0.0173% (inactive)	
NC(=O)CCCCC1CCSS1 (stereo not drawn)	-0.0583% [at 46 µM] (inactive)	
COC(=O)CCCCCCCCC(=O)OC	0.0481% (inactive)	
CN(C)C(=O)C(CCN1CCC(O)(c2ccc(Cl)cc2)CC1)(c1ccccc1)c1ccccc1	-0.108% [at 46 µM] (inactive)	
Cc1nccn1CC1CCc2c(c3ccccc3n2C)C1=O (stereo not drawn)		inactive
CCC(=O)c1cccc(Cl)c1	-0.119% [at 95.7 µM] (inactive)	
C=CCn1c(=O)n([C@@H]2O[C@H](CO)[C@@H](O)[C@H]2O)c2nc(N)[nH]c(=O)c21	0.0899% [at 46 µM] (inactive)	
Fc1ccccc1-c1ccccc1	0.0309% [at 95.7 µM] (inactive)	
OC1OC[C@@H](O)[C@H](O)[C@H]1O (stereo partly drawn)	0.0373% (inactive)	
NC(=S)Nc1cccc2ccccc12	-0.0083% [at 3.72 µM] (inactive)	
CCCOc1ccccc1-c1nc2n[nH]nc2c(=O)[nH]1	-0.06% [at 46 µM] (inactive)	
OCC(CO)(CO)COCC(CO)(CO)CO	-0.152% (inactive)	
CC12CCC(CC1=O)C2(C)C (stereo not drawn)	0.12% (inactive)	
O=S(=O)(c1cccc2cnccc12)N1CCCNCC1	0.185% [at 46 µM] (inactive)	
CNc1ncnc2nc[nH]c12	-0.113% [at 95.7 µM] (inactive)	
COc1ccc(N=[N+]([O-])c2ccc(OC)cc2)cc1	0.0065% (inactive)	

Assay: qHTS assay to test for compound auto fluorescence at 535 nm (green) in HEK293 cell free culture (AID 720682)
Settings: cell-free medium, green autofluorescence 485/535 nm, active compounds read high; series mostly up to 91.3 µM; activity change: at the top concentration
Method in brief: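 Compounds were pin-transferred into cell-free DMEM with 10% FBS, and green fluorescence was read at excitation 485 nm and emission 535 nm. Intensities were expressed as fluorescein-equivalent values.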

SMILES	activity change	outcome
C#CC(O)C(CC)CCCC (stereo not drawn)	-0.0057% (inactive)	
C=C(C)C(=O)NCCC[N+](C)(C)C	-0.018% (inactive)	
Cc1ccc(Nc2ccc(O)c3c2C(=O)c2ccccc2C3=O)cc1	-0.0046% (inactive)	
CCCCCOC(=O)Nc1nc(=O)n([C@@H]2O[C@H](C)[C@@H](O)[C@H]2O)cc1F	-0.0282% [at 46 µM] (inactive)	
COc1cc(C)cc(O)c1	-0.0011% (inactive)	
CCCCCCOC(=O)CC(CC(=O)OCCCCCC)(OC(=O)CCC)C(=O)OCCCCCC	-0.093% (inactive)	
N#CCc1ccccc1[N+](=O)[O-]	-0.0056% (inactive)	
CN(C)N=Nc1ccccc1	-0.0498% (inactive)	
C(=C(c1ccccc1)c1ccccc1)c1ccccc1	7.4e-05% (inactive)	
C=C(C)C(=O)OCCCCCCCCCCCCCCCCCC	-0.0033% [at 18.6 µM] (inactive)	
CCCCNc1ccccc1	-0.173% (inactive)	
COC(=O)[C@H]1[C@H]2C[C@@H]3c4[nH]c5cc(OC)ccc5c4CCN3C[C@H]2C[C@@H](OC(=O)COc2ccc(OC)cc2)[C@@H]1OC	0.337% [at 46 µM] (inactive)	
Nc1cc(N)cc(C(=O)O)c1	1.35% (inactive)	
COc1cccc(Br)c1	0.0202% (inactive)	
C1CCCCCCCCCCC1	0.0049% [at 18.6 µM] (inactive)	
CC(O)CN(CCCN(C)C)CCCN(C)C (stereo not drawn)	0.0051% (inactive)	
CCCC(=O)O[C@]1(C(=O)CCl)[C@@H](C)C[C@H]2[C@@H]3CCC4=CC(=O)C=C[C@]4(C)[C@@]3(F)C(=O)C[C@@]21C	-0.119% [at 46 µM] (inactive)	
CC(C)=CC(=O)O	0.0466% (inactive)	

SMILES	activity change	outcome
CC/C=C\CCCCO	-0.0673% (inactive)	
CC(C)(O)C(=O)c1ccc(OCCO)cc1	-0.0427% (inactive)	
NC(=O)CCCCC1CCSS1 (stereo not drawn)	0.002% [at 46 µM] (inactive)	
COC(=O)CCCCCCCCC(=O)OC	0.111% (inactive)	
CN(C)C(=O)C(CCN1CCC(O)(c2ccc(Cl)cc2)CC1)(c1ccccc1)c1ccccc1	-0.0421% [at 46 µM] (inactive)	
Cc1nccn1CC1CCc2c(c3ccccc3n2C)C1=O (stereo not drawn)		inactive
CCC(=O)c1cccc(Cl)c1	-0.0128% [at 95.7 µM] (inactive)	
C=CCn1c(=O)n([C@@H]2O[C@H](CO)[C@@H](O)[C@H]2O)c2nc(N)[nH]c(=O)c21	0.0225% [at 46 µM] (inactive)	
Fc1ccccc1-c1ccccc1	0.0563% [at 95.7 µM] (inactive)	
OC1OC[C@@H](O)[C@H](O)[C@H]1O (stereo partly drawn)	0.0327% (inactive)	
NC(=S)Nc1cccc2ccccc12	0.0539% [at 3.72 µM] (inactive)	
OCCCCCCO	0.0092% [at 95.7 µM] (inactive)	
CCCOc1ccccc1-c1nc2n[nH]nc2c(=O)[nH]1	-0.195% [at 46 µM] (inactive)	
OCC(CO)(CO)COCC(CO)(CO)CO	-0.0274% (inactive)	
CC12CCC(CC1=O)C2(C)C (stereo not drawn)	-0.0795% (inactive)	
O=S(=O)(c1cccc2cnccc12)N1CCCNCC1	0.0659% [at 46 µM] (inactive)	
CNc1ncnc2nc[nH]c12	-0.0361% [at 95.7 µM] (inactive)	
COc1ccc(N=[N+]([O-])c2ccc(OC)cc2)cc1	-0.0626% (inactive)	
